# Assay results published in publication PMC7862700, “An all-to-all approach to the identification of sequence-specific readers for epigenetic DNA modifications on cytosine”.
# Experiments:
# Experiment in all cases: DAPPL (digital affinity profiling via proximity ligation, sequencing); 10 mM Tris-HCl pH 7.5, 50 mM NaCl, 1 mM DTT, 4% glycerol, room temperature, 30 min; GST-TFs on glutathione beads, 16-mer random dsDNA library, 0.1% formaldehyde crosslink after washing; high values mean tight binding
# FLI1 = molecular target: T1, FLI1 (Homo sapiens, UniProt Q01543 1-452); conditions: protein: recombinant; tags: N-terminal GST; dsDNA, one strand shown
# T1 sequence: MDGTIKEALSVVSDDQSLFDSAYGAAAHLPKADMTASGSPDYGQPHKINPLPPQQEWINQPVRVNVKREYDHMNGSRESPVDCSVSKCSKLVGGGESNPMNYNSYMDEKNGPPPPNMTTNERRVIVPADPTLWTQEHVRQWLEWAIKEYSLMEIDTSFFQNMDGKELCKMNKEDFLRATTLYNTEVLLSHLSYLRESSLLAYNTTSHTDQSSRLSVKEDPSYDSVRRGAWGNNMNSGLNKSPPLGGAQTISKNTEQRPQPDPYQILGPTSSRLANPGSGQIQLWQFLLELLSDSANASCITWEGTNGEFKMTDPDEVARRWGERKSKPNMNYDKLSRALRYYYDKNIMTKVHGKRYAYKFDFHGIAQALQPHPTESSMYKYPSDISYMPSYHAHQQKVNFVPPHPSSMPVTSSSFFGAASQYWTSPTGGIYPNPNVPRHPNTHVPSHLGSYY
# Summary of the method: (§1)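 A tag-only sample was pooled with DNA-barcoded human transcription factors that had been expressed in yeast as GST fusions and captured on glutathione beads. The pools were incubated for 30 min at room temperature with 200 nmole of a random double-stranded 16-mer DNA library in Tris/NaCl/DTT/glycerol buffer, then washed, crosslinked with 0.1% formaldehyde, proximity-ligated (BsaI/T4 ligase, 1 h, 37 °C), PCR-amplified and sequenced on an Illumina NextSeq500. Binding signal is each hexamer's read frequency for a factor divided by its frequency for the tag-only sample.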
# ELK1 = molecular target: T2, ELK1 (Homo sapiens, UniProt P19419 1-428); conditions: protein: recombinant; tags: N-terminal GST; dsDNA, one strand shown
# T2 sequence: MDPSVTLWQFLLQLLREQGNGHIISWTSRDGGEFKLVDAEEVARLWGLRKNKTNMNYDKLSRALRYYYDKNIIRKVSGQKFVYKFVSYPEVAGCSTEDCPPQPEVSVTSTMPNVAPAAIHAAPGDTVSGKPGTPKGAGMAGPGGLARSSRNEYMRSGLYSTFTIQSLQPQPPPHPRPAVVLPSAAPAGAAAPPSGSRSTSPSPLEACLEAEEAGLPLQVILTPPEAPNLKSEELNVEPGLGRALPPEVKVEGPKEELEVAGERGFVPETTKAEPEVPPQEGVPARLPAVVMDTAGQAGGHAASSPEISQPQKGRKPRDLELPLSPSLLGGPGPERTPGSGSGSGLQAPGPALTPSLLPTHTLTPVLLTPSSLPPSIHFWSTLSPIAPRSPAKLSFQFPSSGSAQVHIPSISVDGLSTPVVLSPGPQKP
# Summary of the method: as §1
# GABPA = molecular target: T3, GABPA (Homo sapiens, UniProt Q06546 1-454); conditions: protein: recombinant; tags: N-terminal GST; dsDNA, one strand shown
# T3 sequence: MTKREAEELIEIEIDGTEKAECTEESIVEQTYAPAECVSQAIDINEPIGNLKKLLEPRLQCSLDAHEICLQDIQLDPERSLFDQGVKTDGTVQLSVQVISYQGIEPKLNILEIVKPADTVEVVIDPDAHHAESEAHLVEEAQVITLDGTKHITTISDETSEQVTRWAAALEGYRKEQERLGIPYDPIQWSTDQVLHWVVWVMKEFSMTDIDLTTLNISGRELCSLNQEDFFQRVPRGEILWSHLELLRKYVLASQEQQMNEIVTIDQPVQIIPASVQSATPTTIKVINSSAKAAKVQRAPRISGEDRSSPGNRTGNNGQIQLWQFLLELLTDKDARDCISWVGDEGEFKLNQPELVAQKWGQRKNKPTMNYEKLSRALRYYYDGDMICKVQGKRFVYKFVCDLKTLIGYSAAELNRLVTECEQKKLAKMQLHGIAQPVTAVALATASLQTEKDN
# Summary of the method: as §1
# ERG = molecular target: T4, ERG (Homo sapiens, UniProt P11308 1-479); conditions: protein: recombinant; tags: N-terminal GST; dsDNA, one strand shown
# T4 sequence: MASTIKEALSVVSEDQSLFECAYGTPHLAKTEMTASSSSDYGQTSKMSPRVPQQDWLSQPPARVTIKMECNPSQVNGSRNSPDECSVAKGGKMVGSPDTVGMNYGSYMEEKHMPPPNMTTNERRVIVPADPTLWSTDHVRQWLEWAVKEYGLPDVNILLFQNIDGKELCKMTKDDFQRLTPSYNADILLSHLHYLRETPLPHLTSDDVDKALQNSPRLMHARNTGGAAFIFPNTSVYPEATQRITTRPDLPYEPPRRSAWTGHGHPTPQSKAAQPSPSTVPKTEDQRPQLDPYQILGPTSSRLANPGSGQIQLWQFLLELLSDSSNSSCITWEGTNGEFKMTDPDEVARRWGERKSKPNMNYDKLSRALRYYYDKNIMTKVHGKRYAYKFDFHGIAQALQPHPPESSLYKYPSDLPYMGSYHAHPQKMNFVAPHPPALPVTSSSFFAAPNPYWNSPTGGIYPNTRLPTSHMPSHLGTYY
# Summary of the method: as §1
# ELF1 = ELF1 (Homo sapiens, UniProt P32519 1-619); conditions: protein: recombinant; tags: N-terminal GST; dsDNA, one strand shown
# Chain of ELF1 (P32519 whole entry): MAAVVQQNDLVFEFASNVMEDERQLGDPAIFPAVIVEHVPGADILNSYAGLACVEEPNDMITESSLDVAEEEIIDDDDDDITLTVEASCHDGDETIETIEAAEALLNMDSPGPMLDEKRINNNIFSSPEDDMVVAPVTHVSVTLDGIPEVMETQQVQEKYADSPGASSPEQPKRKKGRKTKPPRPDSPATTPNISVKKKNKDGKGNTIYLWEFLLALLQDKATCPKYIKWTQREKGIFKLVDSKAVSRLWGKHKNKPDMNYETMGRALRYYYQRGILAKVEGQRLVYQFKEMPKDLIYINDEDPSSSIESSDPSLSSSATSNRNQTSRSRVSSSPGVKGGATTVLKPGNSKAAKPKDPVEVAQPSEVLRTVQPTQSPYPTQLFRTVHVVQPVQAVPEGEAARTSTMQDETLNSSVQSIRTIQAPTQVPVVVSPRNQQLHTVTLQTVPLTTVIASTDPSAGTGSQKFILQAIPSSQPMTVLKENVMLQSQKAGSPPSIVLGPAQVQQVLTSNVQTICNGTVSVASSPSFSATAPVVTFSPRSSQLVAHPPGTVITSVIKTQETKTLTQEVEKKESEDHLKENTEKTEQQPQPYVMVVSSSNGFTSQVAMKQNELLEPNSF
# Summary of the method: as §1
# EHF = molecular target: T5, EHF (Homo sapiens, UniProt Q9NZC4 1-300); conditions: protein: recombinant; tags: N-terminal GST; dsDNA, one strand shown
# T5 sequence: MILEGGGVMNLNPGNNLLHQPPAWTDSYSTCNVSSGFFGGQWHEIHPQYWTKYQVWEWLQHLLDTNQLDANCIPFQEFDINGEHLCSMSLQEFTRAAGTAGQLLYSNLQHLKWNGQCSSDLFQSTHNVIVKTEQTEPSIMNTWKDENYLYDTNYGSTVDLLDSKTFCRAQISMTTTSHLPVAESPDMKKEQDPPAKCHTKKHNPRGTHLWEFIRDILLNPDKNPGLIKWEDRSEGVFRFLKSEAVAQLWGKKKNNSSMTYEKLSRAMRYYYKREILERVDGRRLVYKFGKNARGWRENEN
# Summary of the method: as §1
# SPI1 = SPI1 (Homo sapiens, UniProt P17947 1-270); conditions: protein: recombinant; tags: N-terminal GST; dsDNA, one strand shown
# Summary of the method: as §1
# ELK3 = molecular target: T6, ELK3 (Homo sapiens, UniProt P41970 1-407); conditions: protein: recombinant; tags: N-terminal GST; dsDNA, one strand shown
# T6 sequence: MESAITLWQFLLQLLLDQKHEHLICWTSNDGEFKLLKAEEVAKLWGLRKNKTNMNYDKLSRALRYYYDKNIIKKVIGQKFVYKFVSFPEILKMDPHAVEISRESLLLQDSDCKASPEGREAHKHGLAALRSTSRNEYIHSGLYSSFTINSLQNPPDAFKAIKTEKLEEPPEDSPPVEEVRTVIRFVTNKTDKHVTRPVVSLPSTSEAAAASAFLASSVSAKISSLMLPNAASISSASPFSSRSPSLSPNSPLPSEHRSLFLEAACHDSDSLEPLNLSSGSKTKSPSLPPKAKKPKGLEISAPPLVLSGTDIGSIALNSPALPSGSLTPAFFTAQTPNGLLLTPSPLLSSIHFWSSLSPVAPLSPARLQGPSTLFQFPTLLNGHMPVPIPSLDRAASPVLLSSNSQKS
# Summary of the method: as §1
# FEV = molecular target: T7, FEV (Homo sapiens, UniProt Q99581 1-238); conditions: protein: recombinant; tags: N-terminal GST; dsDNA, one strand shown
# T7 sequence: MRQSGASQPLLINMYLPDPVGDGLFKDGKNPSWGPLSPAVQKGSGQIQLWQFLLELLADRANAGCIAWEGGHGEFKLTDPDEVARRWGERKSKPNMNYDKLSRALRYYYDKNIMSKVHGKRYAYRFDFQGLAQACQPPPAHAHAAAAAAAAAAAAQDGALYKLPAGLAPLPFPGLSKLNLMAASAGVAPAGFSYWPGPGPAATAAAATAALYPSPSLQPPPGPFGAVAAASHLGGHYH
# Summary of the method: as §1
# ETV5 = ETV5 (Homo sapiens, UniProt P41161 1-510); conditions: protein: recombinant; tags: N-terminal GST; dsDNA, one strand shown
# Chain of ETV5 (P41161 whole entry): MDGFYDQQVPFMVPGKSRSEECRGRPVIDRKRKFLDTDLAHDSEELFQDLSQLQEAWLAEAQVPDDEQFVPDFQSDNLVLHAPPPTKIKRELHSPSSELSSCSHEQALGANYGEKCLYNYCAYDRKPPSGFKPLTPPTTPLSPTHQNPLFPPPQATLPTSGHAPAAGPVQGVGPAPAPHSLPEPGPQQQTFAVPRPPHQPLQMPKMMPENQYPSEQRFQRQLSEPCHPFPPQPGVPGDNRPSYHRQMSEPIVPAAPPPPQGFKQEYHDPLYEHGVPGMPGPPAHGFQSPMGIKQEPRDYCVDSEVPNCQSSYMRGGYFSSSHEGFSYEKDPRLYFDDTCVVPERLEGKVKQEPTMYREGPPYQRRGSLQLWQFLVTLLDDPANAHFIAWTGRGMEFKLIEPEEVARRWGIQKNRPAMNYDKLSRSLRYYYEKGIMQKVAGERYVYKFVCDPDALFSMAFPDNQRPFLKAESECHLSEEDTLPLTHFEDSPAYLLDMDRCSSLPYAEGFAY
# Summary of the method: as §1
# HSF1 = HSF1 (Homo sapiens, UniProt Q00613 1-529); conditions: protein: recombinant; tags: N-terminal GST; chain copies: 3; dsDNA, one strand shown
# Chain of HSF1 (Q00613 whole entry): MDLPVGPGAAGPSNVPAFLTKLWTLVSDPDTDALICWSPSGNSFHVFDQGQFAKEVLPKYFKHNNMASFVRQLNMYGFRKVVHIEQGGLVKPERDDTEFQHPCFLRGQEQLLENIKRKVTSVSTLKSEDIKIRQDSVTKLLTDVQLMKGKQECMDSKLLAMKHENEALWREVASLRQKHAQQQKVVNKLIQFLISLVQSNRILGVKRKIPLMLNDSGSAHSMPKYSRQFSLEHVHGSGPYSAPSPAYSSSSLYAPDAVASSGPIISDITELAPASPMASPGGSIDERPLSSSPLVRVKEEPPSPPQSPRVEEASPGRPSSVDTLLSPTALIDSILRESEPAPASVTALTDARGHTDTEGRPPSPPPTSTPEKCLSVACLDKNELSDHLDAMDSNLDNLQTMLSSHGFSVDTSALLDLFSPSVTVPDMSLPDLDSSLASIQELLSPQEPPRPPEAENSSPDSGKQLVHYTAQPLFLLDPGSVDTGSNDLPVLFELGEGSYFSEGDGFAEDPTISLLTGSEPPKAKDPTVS
# Summary of the method: as §1
# SPIC = molecular target: T8, SPIC (Homo sapiens, UniProt Q8N5J4 1-248); conditions: protein: recombinant; tags: N-terminal GST; dsDNA, one strand shown
# T8 sequence: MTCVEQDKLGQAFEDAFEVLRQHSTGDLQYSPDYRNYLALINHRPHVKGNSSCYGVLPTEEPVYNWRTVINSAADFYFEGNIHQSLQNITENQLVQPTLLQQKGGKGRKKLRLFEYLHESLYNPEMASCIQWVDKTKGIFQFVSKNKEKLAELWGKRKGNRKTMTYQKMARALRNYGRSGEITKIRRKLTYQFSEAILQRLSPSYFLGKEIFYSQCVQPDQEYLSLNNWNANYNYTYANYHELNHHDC
# Summary of the method: as §1
# ELF4 = ELF4 (Homo sapiens, UniProt Q99607 1-663); conditions: protein: recombinant; tags: N-terminal GST; dsDNA, one strand shown
# Chain of ELF4 (Q99607 whole entry): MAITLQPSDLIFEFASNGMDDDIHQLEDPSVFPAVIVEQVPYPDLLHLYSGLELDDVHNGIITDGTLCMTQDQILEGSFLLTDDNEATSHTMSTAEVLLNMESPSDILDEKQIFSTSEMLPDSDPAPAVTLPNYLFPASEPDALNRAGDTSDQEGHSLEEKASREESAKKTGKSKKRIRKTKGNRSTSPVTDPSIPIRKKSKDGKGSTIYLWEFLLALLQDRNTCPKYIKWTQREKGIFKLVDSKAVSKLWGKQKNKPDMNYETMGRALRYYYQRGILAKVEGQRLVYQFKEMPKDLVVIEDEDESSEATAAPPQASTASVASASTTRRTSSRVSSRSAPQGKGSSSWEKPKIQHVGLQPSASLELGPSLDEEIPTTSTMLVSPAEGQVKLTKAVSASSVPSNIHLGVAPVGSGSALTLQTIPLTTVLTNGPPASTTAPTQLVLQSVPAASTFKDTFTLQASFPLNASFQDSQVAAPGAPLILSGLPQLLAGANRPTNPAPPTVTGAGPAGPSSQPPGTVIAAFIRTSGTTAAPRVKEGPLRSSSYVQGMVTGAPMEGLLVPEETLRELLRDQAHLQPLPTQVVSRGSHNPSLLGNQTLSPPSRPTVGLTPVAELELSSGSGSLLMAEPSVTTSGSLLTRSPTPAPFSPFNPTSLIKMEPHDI
# Summary of the method: as §1
# ELK4 = molecular target: T9, ELK4 (Homo sapiens, UniProt P28324-2 1-405); conditions: protein: recombinant; tags: N-terminal GST; dsDNA, one strand shown
# T9 sequence: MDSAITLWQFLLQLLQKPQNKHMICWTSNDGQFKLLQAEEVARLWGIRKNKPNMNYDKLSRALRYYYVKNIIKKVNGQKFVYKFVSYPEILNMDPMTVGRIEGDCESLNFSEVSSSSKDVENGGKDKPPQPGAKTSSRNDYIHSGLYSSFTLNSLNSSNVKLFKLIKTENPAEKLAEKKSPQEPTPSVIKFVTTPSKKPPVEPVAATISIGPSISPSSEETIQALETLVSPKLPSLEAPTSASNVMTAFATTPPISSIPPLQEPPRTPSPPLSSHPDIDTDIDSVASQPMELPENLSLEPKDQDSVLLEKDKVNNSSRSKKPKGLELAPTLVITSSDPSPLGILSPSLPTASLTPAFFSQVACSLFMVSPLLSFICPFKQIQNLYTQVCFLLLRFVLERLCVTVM
# Summary of the method: as §1
# ETV2 = molecular target: T10, ETV2 (Homo sapiens, UniProt O00321 1-342); conditions: protein: recombinant; tags: N-terminal GST; dsDNA, one strand shown
# T10 sequence: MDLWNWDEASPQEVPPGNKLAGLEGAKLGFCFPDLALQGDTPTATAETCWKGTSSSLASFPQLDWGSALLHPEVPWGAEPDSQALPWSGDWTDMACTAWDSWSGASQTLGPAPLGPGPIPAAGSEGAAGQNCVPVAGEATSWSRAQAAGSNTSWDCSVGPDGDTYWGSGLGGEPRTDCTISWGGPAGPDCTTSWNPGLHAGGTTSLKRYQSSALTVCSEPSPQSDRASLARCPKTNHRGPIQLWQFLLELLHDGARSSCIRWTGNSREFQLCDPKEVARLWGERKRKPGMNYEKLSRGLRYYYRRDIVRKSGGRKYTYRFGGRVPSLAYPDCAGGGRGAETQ
# Summary of the method: as §1
# ELF3 = molecular target: T11, ELF3 (Homo sapiens, UniProt P78545 1-371); conditions: protein: recombinant; tags: N-terminal GST; dsDNA, one strand shown
# T11 sequence: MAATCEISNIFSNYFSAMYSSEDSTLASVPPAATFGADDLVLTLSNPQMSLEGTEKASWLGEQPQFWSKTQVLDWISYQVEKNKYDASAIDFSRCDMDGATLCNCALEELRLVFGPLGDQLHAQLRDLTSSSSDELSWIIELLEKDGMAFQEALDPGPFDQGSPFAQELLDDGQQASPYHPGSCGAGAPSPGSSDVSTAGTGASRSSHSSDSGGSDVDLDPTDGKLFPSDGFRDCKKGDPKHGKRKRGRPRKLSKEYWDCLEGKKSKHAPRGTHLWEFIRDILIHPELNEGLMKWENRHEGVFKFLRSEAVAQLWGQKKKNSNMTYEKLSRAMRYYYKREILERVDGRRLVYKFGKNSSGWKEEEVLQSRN
# Summary of the method: as §1
# CRX = CRX (Homo sapiens, UniProt O43186 1-299); conditions: protein: recombinant; tags: N-terminal GST; dsDNA, one strand shown
# Chain of CRX (O43186 whole entry): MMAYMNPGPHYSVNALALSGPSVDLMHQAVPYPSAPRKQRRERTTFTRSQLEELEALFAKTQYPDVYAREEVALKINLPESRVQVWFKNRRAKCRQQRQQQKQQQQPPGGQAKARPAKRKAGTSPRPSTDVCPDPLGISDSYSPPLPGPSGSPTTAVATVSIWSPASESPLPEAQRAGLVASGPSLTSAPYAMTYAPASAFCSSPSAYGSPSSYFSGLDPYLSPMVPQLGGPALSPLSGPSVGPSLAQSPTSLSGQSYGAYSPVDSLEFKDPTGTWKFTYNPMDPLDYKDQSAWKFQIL
# Summary of the method: as §1
# ETV1 = ETV1 (Homo sapiens, UniProt P50549 1-477); conditions: protein: recombinant; tags: N-terminal GST; dsDNA, one strand shown
# Chain of ETV1 (P50549 whole entry): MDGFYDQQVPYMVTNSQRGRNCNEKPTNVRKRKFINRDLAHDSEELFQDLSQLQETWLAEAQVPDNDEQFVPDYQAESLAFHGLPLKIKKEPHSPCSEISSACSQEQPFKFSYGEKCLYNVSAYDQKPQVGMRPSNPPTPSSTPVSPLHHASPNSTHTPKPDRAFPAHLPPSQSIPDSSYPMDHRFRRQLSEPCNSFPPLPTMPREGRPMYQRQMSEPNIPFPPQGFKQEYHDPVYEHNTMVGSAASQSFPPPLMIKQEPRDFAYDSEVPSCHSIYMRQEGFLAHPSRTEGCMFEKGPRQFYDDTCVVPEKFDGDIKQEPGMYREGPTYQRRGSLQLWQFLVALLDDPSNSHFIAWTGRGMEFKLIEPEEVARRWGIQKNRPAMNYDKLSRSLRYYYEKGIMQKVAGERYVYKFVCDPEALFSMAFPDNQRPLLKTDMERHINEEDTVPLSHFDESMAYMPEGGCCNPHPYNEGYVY
# Summary of the method: as §1
sequence,measurement,setting,value
ATACTG,binding signal,FLI1,"1.1 fold enrichment (6-mer frequency, TF over GST control)"
same,binding signal,ELK1,"1.09 fold enrichment (6-mer frequency, TF over GST control)"
same,binding signal,GABPA,"1.16 fold enrichment (6-mer frequency, TF over GST control)"
same,binding signal,ERG,"1.06 fold enrichment (6-mer frequency, TF over GST control)"
same,binding signal,ELF1,"1.09 fold enrichment (6-mer frequency, TF over GST control)"
same,binding signal,EHF,"1.1 fold enrichment (6-mer frequency, TF over GST control)"
same,binding signal,SPI1,"1.14 fold enrichment (6-mer frequency, TF over GST control)"
same,binding signal,ELK3,"1.14 fold enrichment (6-mer frequency, TF over GST control)"
same,binding signal,FEV,"1.04 fold enrichment (6-mer frequency, TF over GST control)"
same,binding signal,ETV5,"1.15 fold enrichment (6-mer frequency, TF over GST control)"
same,binding signal,HSF1,"1.06 fold enrichment (6-mer frequency, TF over GST control)"
same,binding signal,SPIC,"1.06 fold enrichment (6-mer frequency, TF over GST control)"
same,binding signal,ELF4,"1.16 fold enrichment (6-mer frequency, TF over GST control)"
same,binding signal,ELK4,"1.29 fold enrichment (6-mer frequency, TF over GST control)"
same,binding signal,ETV2,"1.32 fold enrichment (6-mer frequency, TF over GST control)"
same,binding signal,ELF3,"1.18 fold enrichment (6-mer frequency, TF over GST control)"
same,binding signal,CRX,"1.11 fold enrichment (6-mer frequency, TF over GST control)"
same,binding signal,ETV1,"1.05 fold enrichment (6-mer frequency, TF over GST control)"
